This is an account of results in PubChem BioAssay AID602399 (Sanford-Burnham Center for Chemical Genomics, 2012).

The structures appear in SMILES notation. Where “and” joins values, the source holds several entries; their conditions need not be identical. Equal entries are not always repeated. In all, about 360,000 compounds went through this assay and about 2,800 (0.78%) were called active. The sample holds actives, similar compounds and a random draw of the others, so the mix is not that of the screen. A number with no mark means an inactive call. Cut-off read from the data, not from the text of the source: active = inhibition above about 26%; inactive = the rest.

The test relates to Nicotinate-nucleotide adenylyltransferase NadD (Staphylococcus aureus N315). Briefly: S. aureus NadD enzyme activity blockers – biochemical, colorimetric, uHTS, primary screen (AID 602399). The conditions noted are these: purified NadD enzyme, colorimetric absorbance read-out; at 20 µM; stronger effect = higher value.
Broadly, the inhibition is the drop in the measured response relative to a control, in per cent. For the molecule `CC(=O)Nc1ccc(C(=O)Nc2cccc(S(=O)(=O)NC3=NCCC3)c2)cc1`, the inhibition is 7.82%.

With `Cc1cc(C)c(C2C3=C(Nc4c2c(C)nn4-c2ccccn2)c2ccccc2C3=O)c(C)c1` (stereo not given), the inhibition was 33.2% (active).

With `Cc1ccc(NC(=O)CCNC(=O)c2ccc([N+](=O)[O-])cc2)cc1S(=O)(=O)N1CCOCC1`, the inhibition is 0.847%.

`CN(C)c1nc(N)nc(Cn2nnc(-c3ccc(C(F)(F)F)cc3)n2)n1`: the inhibition was -3.29%.

With `CC1CCN(C(=S)NC2CC3CCC2C3)CC1` (stereo not given), the inhibition was 1.51%.

As for `CCSC1=NCCN1C(=O)c1ccc(S(=O)(=O)N(CC)CC)cc1`, the inhibition was 3.55%.

Take `CCc1nc2oc3ccccc3c(=O)c2c(=O)n1Cc1ccc(OC)cc1`: the inhibition was 2.99%.

On to `CCOC(=O)c1cn(CC)c2cc(F)c(F)cc2c1=O`, for which the inhibition is -0.618%.

For the molecule `CC1=NN(C(=O)CCc2ccccc2O)C(O)(C(F)(F)F)C1` (stereo not given), the inhibition was 17.6%.

As for `Cc1nn(CC(=O)Nc2ccc3c(c2)nc(CN2CCCCC2)n3C)c(=O)c2ccccc12`, the inhibition was -0.187%.

For the molecule `COc1cccc2c1C(=O)c1c(O)c3c(c(O)c1C2=O)CC(O)(C(C)=NNC(=O)c1ccc(Cl)c(Cl)c1)CC3OC1CC(N)C(O)C(C)O1` (stereo not given), the inhibition is 38.5% (active).

Regarding `O=c1[nH]c(CCl)nc2cc(-c3ccc(Cl)cc3)sc12`, the inhibition was 1.98%.

For `COc1ccccc1N1CCN(c2nc(C)cc(=O)[nH]2)CC1`, the inhibition is 0.434%.

In the case of `O=C(COc1ccc(/C=N/NC(=O)c2ccc(O)cc2)cc1)Nc1ccc([N+](=O)[O-])cc1`, the inhibition was 71.1% (active).

As for `Cc1ccc2nsnc2c1S(=O)(=O)N1CCCC1C(=O)O` (stereo not given), the inhibition is -6.81%.

As to `Cc1ccc(C(=O)NN(CCC#N)C2=NS(=O)(=O)c3ccccc32)cc1`, the inhibition was 2.03%.

On to `C/C(=N\NC(=O)c1cc(-c2ccc(O)cc2)nc2ccccc12)c1cccnc1`, for which the inhibition is 5.99%.

With `COc1cccc(N(CC(=O)NC2CCCCCC2)S(=O)(=O)c2ccccc2)c1`, the inhibition is -2.69%.

For `O=C(O)c1ccc(COCC(F)(F)F)cc1`, the inhibition was 57.7% (active).

Regarding `CC1(Oc2cccc(F)c2)CCN(Cc2ccccc2OC(F)F)C1` (stereo not given), the inhibition is -4.85%.

Turning to `CCCCCCN1C[C@@H](O)[C@H](n2cc(COC(=O)c3ccccc3)nn2)C[C@@H]1c1ccc(Cl)cc1`, the inhibition was 7%.

For the molecule `Cc1noc(/C=C/c2ccco2)c1S(=O)(=O)N1CCC(C(=O)Nc2ccc(Cl)cn2)CC1`, the inhibition was 16.8%.

For `Cc1c2cnn(CC(=O)NCc3ccccn3)c(=O)c2c(C)n1Cc1ccc(Cl)cc1`, the inhibition is 0.351%.

Take `CCOC(=O)/C=c1\s/c(=C\c2ccc(C#N)cc2)c(=O)n1CC(=O)Nc1cccc(C)c1C`: the inhibition was 32.6% (active).

Turning to `Cc1cc(Br)cn2c(Cc3ccsc3)c(-c3ccc(C#N)cc3)nc12`, the inhibition was -0.162%.

As to `COc1cccc(-n2c(=S)sc3c(=O)n(-c4ccccc4C)c(SCC(=O)O)nc32)c1`, the inhibition is -0.498%.

As to `C/C(=N\NC(=O)COc1c(C)cccc1C)c1cccs1`, the inhibition is -5.85%.

With `Cc1ccc(S(=O)(=O)N2CCN(C(=O)COC(=O)/C=C/c3cccc(Cl)c3)CC2)c(C)c1`, the inhibition was -1.3%.

Turning to `CCCc1cc(=S)n2c([nH]c3ccccc32)c1C#N`, the inhibition is 11.9%.

Consider `Cc1noc(/C=C/c2ccco2)c1S(=O)(=O)N1CCC(C(=O)N2CCc3ccccc32)CC1`, for which the inhibition is 31.6% (active).

As to `CC(=O)Nc1cccc(C(=O)OCC(=O)c2ccc3c(c2)OCO3)c1`, the inhibition is -7.21%.

As to `O=C(NC(=O)N1CCSCC1)c1c(Cl)cccc1Cl`, the inhibition is 17.8%.

As for `O=C(CSc1nnc(COc2ccc(Cl)cc2)n1Cc1ccco1)N1CCNC1=O`, the inhibition is 4.26%.

`NC(CSC(c1ccccc1)(c1ccccc1)c1ccc(-c2ccccc2)cc1)C(=O)O` (stereo not given): the inhibition was 43.5% (active).

Regarding `COC(=O)c1ccc(COC(=O)c2cnccn2)cc1`, the inhibition is -0.176%.

For `Cc1noc(C)c1S(=O)(=O)N(C)C[C@H]1Oc2ccc(NC(=O)C3CCCCC3)cc2C(=O)N([C@H](C)CO)C[C@@H]1C`, the inhibition is -4.63%.

With `CCn1cc(CN2CCN(CC(C)(C)C)C(CCO)C2)c2ccccc21` (stereo not given), the inhibition was -1.34%.

For the molecule `CC1Cc2[nH][nH]c(=O)c2C(C2CC2)O1` (stereo not given), the inhibition was -3.07%.

In the case of `CC(=O)Nc1ccc(S(=O)(=O)N2CCN(S(=O)(=O)c3cccs3)CC2)cc1`, the inhibition is 0.0869%.

For `O=C(COC(=O)c1cccnc1Cl)Nc1ccc(S(=O)(=O)N2CCOCC2)cc1`, the inhibition was -4.21%.

As for `Cc1ccc(N2C(=O)C3N=NN(CC(=O)N4N=C(c5cccc6ccccc56)CC4c4ccccc4)C3C2=O)cc1` (stereo not given), the inhibition is 45.4% (active).

As to `COc1ccccc1-n1c(=S)[nH]c2c(sc(=S)n2-c2ccc(C)cc2C)c1=O`, the inhibition was 26.4% (active).

Regarding `CC1(C)C(C=C(Cl)Cl)C1C(=O)NC(O)C(=O)c1ccccc1` (stereo not given), the inhibition is -1.25%.

With `C=CC(=O)Nc1ccc(Nc2ccnc(Nc3ccc(N4CCN(C)CC4)cc3)n2)cc1`, the inhibition was 42.6% (active).

For the molecule `Cc1cccc(-c2oc3ccc(-c4ccc5c(c4)OCO5)cc3c2C#Cc2cncn2C)c1`, the inhibition is 26.9%.

As to `COC(=O)c1cn(C)c2ccc(S(=O)(=O)N3CC(C)CC(C)C3)cc2c1=O` (stereo not given), the inhibition is 0.79%.

With `COC(=O)CCCC1=CC2=CC(=O)C(C)(OC(=O)c3cccs3)C(=O)C2=CN1c1cccc(C#N)c1` (stereo not given), the inhibition is 10.8%.

For the molecule `O=C(c1ccc(CS(=O)(=O)c2ccccc2)o1)N1CCN(c2ccccc2)CC1`, the inhibition was 1.5%.

`Cc1nc(CC(=O)NNS(=O)(=O)c2ccc(F)c(Cl)c2)cs1`: the inhibition was -1.28%.

Regarding `Nc1ncnc2c1cnn2C1CC(O)C(CO)O1` (stereo not given), the inhibition is 4.49%.

For the molecule `CCc1[nH]nc(C(=O)N2CCCC(CO)(Cc3ccc(F)cc3F)C2)c1C` (stereo not given), the inhibition was 1.03%.

`FC(F)(F)c1ccnc(Oc2ccc(C3=NCCS3)cc2)c1`: the inhibition was -2.78%.

Regarding `CCCCN(C(=O)c1ccc(S(=O)(=O)N2CCOCC2)cc1)C1CCS(=O)(=O)C1` (stereo not given), the inhibition is -1.78%.

As for `O=C(CC1C(=O)NCCN1CC(c1ccccc1)c1ccccc1)NCCc1cn[nH]c1` (stereo not given), the inhibition is 7.62%.

Turning to `CN1CC(=O)N=C1N`, the inhibition was -3.38% and -0.141%.

Regarding `COc1ccc(S(=O)(=O)N2CCOC2CNC(=O)C(=O)NCc2ccncc2)cc1OC` (stereo not given), the inhibition is -7.02%.

For `Cc1cc(C)c2c(c1)cc(C)c1nnc(SCC(=O)Nc3cc(C)on3)n12`, the inhibition is 0.406%.

As to `CCC(c1nnnn1Cc1ccco1)N(Cc1cc2cc(OC)ccc2[nH]c1=O)C1CCCCC1` (stereo not given), the inhibition was 31.2% (active).

Consider `CC(C)NC(=O)NC(=O)COC(=O)c1ccc(NC(=O)CC#N)cc1`, for which the inhibition is 0.78%.

With `NS(=O)(=O)c1ccc(NC(=O)COC(=O)c2c3c(nc4ccccc24)/C(=C\c2ccc4c(c2)OCO4)CCC3)cc1`, the inhibition is 54.7% (active).
